Records with an inconclusive call do not appear. Active and inactive are the calls of the source. Calls follow the shape of the dose curve; as a rule, active = well fitted inhibition curve with a large enough effect; inconclusive = small, poorly fitted or top-dose-only effect; inactive = flat fitted curve, though single readings scatter.
Legend:
Test in all cases: qHTS profiling for inhibitors of Plasmodium falciparum proliferation (AID 504749); also: nearly all actives have a fitted effect of over 60% in size
Conditions in all cases: P. falciparum in erythrocytes, SYBR Green DNA, 72 h; series mostly up to 28.7 µM
CP256 = system: CP256
Outline: (§1)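 In a 72 h erythrocytic culture (37 C, humidified, 5% CO2) at 2.5% hematocrit and 0.3% starting parasitemia, compounds were tested; SYBR Green I in detergent lysis buffer stained parasite DNA overnight.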

CP260 = system: CP260
Outline: as §1

CP262 = system: CP262
Outline: as §1

CP265 = system: CP265
Outline: as §1

CP268 = system: CP268
Outline: as §1

CP269 = system: CP269
Outline: as §1

CP297 = system: CP297
Outline: as §1

CP305 = system: CP305
Outline: as §1

CP315 = system: CP315
Outline: as §1

CP325 = system: CP325
Outline: as §1

CP329 = system: CP329
Outline: as §1

DFO2036 = system: DFO2036
Outline: as §1

DIV14 = system: DIV14
Outline: as §1

DIV17 = system: DIV17
Outline: as §1

DIV30 = system: DIV30
Outline: as §1

Dd2 = system: Dd2
Outline: as §1

ECU = system: ECU
Outline: as §1

FAB9 = system: FAB9
Outline: as §1

HB3 = system: HB3
Outline: as §1

JCK = system: JCK
Outline: as §1

P93_24 = system: P93_24
Outline: as §1

P94_40 = system: P94_40
Outline: as §1

PAD = system: PAD
Outline: as §1

PC15 = system: PC15
Outline: as §1

PC26 = system: PC26
Outline: as §1

PC49 = system: PC49
Outline: as §1

SC27B = system: SC27B
Outline: as §1

TAB113 = system: TAB113
Outline: as §1

Measured: Potency

C=C1C(=O)O[C@@H]2[C@@H]1CC/C(C)=C\CC[C@@]1(C)O[C@H]21
inactive: all assays above

— PubChem BioAssay (NCATS)
